# Measurements reported in article PMC11006913.
# Substitutions are numbered along the chain they refer to.
# Legend:
# Test in all cases: PBM; 200 nM protein, PBS
# Details in all cases: dsDNA, one strand shown
# SIX6 [1] = biological target: T1, SIX6 (Homo sapiens, UniProt O95475 114-200, L167I)
# T1 sequence: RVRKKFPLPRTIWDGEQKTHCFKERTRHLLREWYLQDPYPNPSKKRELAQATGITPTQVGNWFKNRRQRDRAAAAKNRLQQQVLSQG
# SIX6 [2] = biological target: T2, SIX6 (Homo sapiens, UniProt O95475 114-200, L143V)
# T2 sequence: T1 sequence with L30V, I54L
# SIX6 [3] = biological target: T3, SIX6 (Homo sapiens, UniProt O95475 114-200, H141N)
# T3 sequence: T1 sequence with H28N, I54L
# SIX6 [4] = biological target: T4, SIX6 (Homo sapiens, UniProt O95475 114-200, T165P)
# T4 sequence: T1 sequence with T52P, I54L
# SIX6 [5] = biological target: T5, SIX6 (Homo sapiens, UniProt O95475 114-200, L167M)
# T5 sequence: T1 sequence with I54M
# SIX6 [6] = biological target: T6, SIX6 (Homo sapiens, UniProt O95475 114-200, L143M)
# T6 sequence: T1 sequence with L30M, I54L
# SIX6 [7] = biological target: T7, SIX6 (Homo sapiens, UniProt O95475 114-200, L143I)
# T7 sequence: T1 sequence with L30I, I54L
# SIX6 [8] = biological target: T8, SIX6 (Homo sapiens, UniProt O95475 114-200, T165G)
# T8 sequence: T1 sequence with T52G, I54L
# SIX6 [9] = biological target: T9, SIX6 (Homo sapiens, UniProt O95475 114-200, T139Q)
# T9 sequence: T1 sequence with T26Q, I54L
# SIX6 [10] = biological target: T10, SIX6 (Homo sapiens, UniProt O95475 114-200, T165A)
# T10 sequence: T1 sequence with T52A, I54L
# SIX6 [11] = biological target: T11, SIX6 (Homo sapiens, UniProt O95475 114-200, L167V)
# T11 sequence: T1 sequence with I54V
# SIX6 [12] = biological target: T12, SIX6 (Homo sapiens, UniProt O95475 114-200)
# T12 sequence: T1 sequence with I54L
# SIX6 [13] = biological target: T13, SIX6 (Homo sapiens, UniProt O95475 114-200, T165I)
# T13 sequence: T1 sequence with T52I, I54L
Sequence,binding signal (SIX6 [1]),binding signal (SIX6 [2]),binding signal (SIX6 [3]),binding signal (SIX6 [4]),binding signal (SIX6 [5]),binding signal (SIX6 [6]),binding signal (SIX6 [7]),binding signal (SIX6 [8]),binding signal (SIX6 [9]),binding signal (SIX6 [10]),binding signal (SIX6 [11]),binding signal (SIX6 [12]),binding signal (SIX6 [13])
CGCAGCGC,"9.07 upbm affinity estimate (log intensity, higher = more binding, comparable within an allelic series)","8.94 upbm affinity estimate (log intensity, higher = more binding, comparable within an allelic series)","9.04 upbm affinity estimate (log intensity, higher = more binding, comparable within an allelic series)","8.96 upbm affinity estimate (log intensity, higher = more binding, comparable within an allelic series)","9.06 upbm affinity estimate (log intensity, higher = more binding, comparable within an allelic series)","9.12 upbm affinity estimate (log intensity, higher = more binding, comparable within an allelic series)","9.01 upbm affinity estimate (log intensity, higher = more binding, comparable within an allelic series)","8.94 upbm affinity estimate (log intensity, higher = more binding, comparable within an allelic series)","8.99 upbm affinity estimate (log intensity, higher = more binding, comparable within an allelic series)","8.97 upbm affinity estimate (log intensity, higher = more binding, comparable within an allelic series)","9.06 upbm affinity estimate (log intensity, higher = more binding, comparable within an allelic series)","8.95 upbm affinity estimate (log intensity, higher = more binding, comparable within an allelic series)","9.02 upbm affinity estimate (log intensity, higher = more binding, comparable within an allelic series)"
AGTTCGGG,"8.99 upbm affinity estimate (log intensity, higher = more binding, comparable within an allelic series)","9 upbm affinity estimate (log intensity, higher = more binding, comparable within an allelic series)","8.96 upbm affinity estimate (log intensity, higher = more binding, comparable within an allelic series)","9.14 upbm affinity estimate (log intensity, higher = more binding, comparable within an allelic series)","9.03 upbm affinity estimate (log intensity, higher = more binding, comparable within an allelic series)","9.18 upbm affinity estimate (log intensity, higher = more binding, comparable within an allelic series)","9.05 upbm affinity estimate (log intensity, higher = more binding, comparable within an allelic series)","9.12 upbm affinity estimate (log intensity, higher = more binding, comparable within an allelic series)","9.14 upbm affinity estimate (log intensity, higher = more binding, comparable within an allelic series)","8.95 upbm affinity estimate (log intensity, higher = more binding, comparable within an allelic series)","8.74 upbm affinity estimate (log intensity, higher = more binding, comparable within an allelic series)","9.05 upbm affinity estimate (log intensity, higher = more binding, comparable within an allelic series)","8.91 upbm affinity estimate (log intensity, higher = more binding, comparable within an allelic series)"
GATATCTA,"11.1 upbm affinity estimate (log intensity, higher = more binding, comparable within an allelic series)","10.4 upbm affinity estimate (log intensity, higher = more binding, comparable within an allelic series)","11.1 upbm affinity estimate (log intensity, higher = more binding, comparable within an allelic series)","9.98 upbm affinity estimate (log intensity, higher = more binding, comparable within an allelic series)","10.8 upbm affinity estimate (log intensity, higher = more binding, comparable within an allelic series)","10.9 upbm affinity estimate (log intensity, higher = more binding, comparable within an allelic series)","10.3 upbm affinity estimate (log intensity, higher = more binding, comparable within an allelic series)","11.1 upbm affinity estimate (log intensity, higher = more binding, comparable within an allelic series)","11 upbm affinity estimate (log intensity, higher = more binding, comparable within an allelic series)","11 upbm affinity estimate (log intensity, higher = more binding, comparable within an allelic series)","10.9 upbm affinity estimate (log intensity, higher = more binding, comparable within an allelic series)","10.9 upbm affinity estimate (log intensity, higher = more binding, comparable within an allelic series)","10.9 upbm affinity estimate (log intensity, higher = more binding, comparable within an allelic series)"
AGGTGGGC,"8.98 upbm affinity estimate (log intensity, higher = more binding, comparable within an allelic series)","8.85 upbm affinity estimate (log intensity, higher = more binding, comparable within an allelic series)","8.88 upbm affinity estimate (log intensity, higher = more binding, comparable within an allelic series)","8.89 upbm affinity estimate (log intensity, higher = more binding, comparable within an allelic series)","8.86 upbm affinity estimate (log intensity, higher = more binding, comparable within an allelic series)","8.93 upbm affinity estimate (log intensity, higher = more binding, comparable within an allelic series)","8.92 upbm affinity estimate (log intensity, higher = more binding, comparable within an allelic series)","8.98 upbm affinity estimate (log intensity, higher = more binding, comparable within an allelic series)","9.06 upbm affinity estimate (log intensity, higher = more binding, comparable within an allelic series)","8.91 upbm affinity estimate (log intensity, higher = more binding, comparable within an allelic series)","8.91 upbm affinity estimate (log intensity, higher = more binding, comparable within an allelic series)","8.91 upbm affinity estimate (log intensity, higher = more binding, comparable within an allelic series)","8.94 upbm affinity estimate (log intensity, higher = more binding, comparable within an allelic series)"
GGGTATCA,"11.7 upbm affinity estimate (log intensity, higher = more binding, comparable within an allelic series)","10.5 upbm affinity estimate (log intensity, higher = more binding, comparable within an allelic series)","11.7 upbm affinity estimate (log intensity, higher = more binding, comparable within an allelic series)","9.44 upbm affinity estimate (log intensity, higher = more binding, comparable within an allelic series)","11 upbm affinity estimate (log intensity, higher = more binding, comparable within an allelic series)","11.4 upbm affinity estimate (log intensity, higher = more binding, comparable within an allelic series)","10.6 upbm affinity estimate (log intensity, higher = more binding, comparable within an allelic series)","11.8 upbm affinity estimate (log intensity, higher = more binding, comparable within an allelic series)","11.6 upbm affinity estimate (log intensity, higher = more binding, comparable within an allelic series)","11.6 upbm affinity estimate (log intensity, higher = more binding, comparable within an allelic series)","11.6 upbm affinity estimate (log intensity, higher = more binding, comparable within an allelic series)","11.4 upbm affinity estimate (log intensity, higher = more binding, comparable within an allelic series)","11.5 upbm affinity estimate (log intensity, higher = more binding, comparable within an allelic series)"
GCCCGGAA,"9.01 upbm affinity estimate (log intensity, higher = more binding, comparable within an allelic series)","8.91 upbm affinity estimate (log intensity, higher = more binding, comparable within an allelic series)","8.98 upbm affinity estimate (log intensity, higher = more binding, comparable within an allelic series)","8.9 upbm affinity estimate (log intensity, higher = more binding, comparable within an allelic series)","8.95 upbm affinity estimate (log intensity, higher = more binding, comparable within an allelic series)","9.01 upbm affinity estimate (log intensity, higher = more binding, comparable within an allelic series)","9 upbm affinity estimate (log intensity, higher = more binding, comparable within an allelic series)","9.03 upbm affinity estimate (log intensity, higher = more binding, comparable within an allelic series)","9.07 upbm affinity estimate (log intensity, higher = more binding, comparable within an allelic series)","8.96 upbm affinity estimate (log intensity, higher = more binding, comparable within an allelic series)","8.95 upbm affinity estimate (log intensity, higher = more binding, comparable within an allelic series)","8.97 upbm affinity estimate (log intensity, higher = more binding, comparable within an allelic series)","8.98 upbm affinity estimate (log intensity, higher = more binding, comparable within an allelic series)"
GCCAGTCC,"9.04 upbm affinity estimate (log intensity, higher = more binding, comparable within an allelic series)","8.92 upbm affinity estimate (log intensity, higher = more binding, comparable within an allelic series)","8.9 upbm affinity estimate (log intensity, higher = more binding, comparable within an allelic series)","9.04 upbm affinity estimate (log intensity, higher = more binding, comparable within an allelic series)","8.92 upbm affinity estimate (log intensity, higher = more binding, comparable within an allelic series)","8.89 upbm affinity estimate (log intensity, higher = more binding, comparable within an allelic series)","9.03 upbm affinity estimate (log intensity, higher = more binding, comparable within an allelic series)","9 upbm affinity estimate (log intensity, higher = more binding, comparable within an allelic series)","9.12 upbm affinity estimate (log intensity, higher = more binding, comparable within an allelic series)","8.81 upbm affinity estimate (log intensity, higher = more binding, comparable within an allelic series)","8.95 upbm affinity estimate (log intensity, higher = more binding, comparable within an allelic series)","8.9 upbm affinity estimate (log intensity, higher = more binding, comparable within an allelic series)","8.85 upbm affinity estimate (log intensity, higher = more binding, comparable within an allelic series)"
AGGGCCCG,"8.98 upbm affinity estimate (log intensity, higher = more binding, comparable within an allelic series)","8.79 upbm affinity estimate (log intensity, higher = more binding, comparable within an allelic series)","8.98 upbm affinity estimate (log intensity, higher = more binding, comparable within an allelic series)","8.84 upbm affinity estimate (log intensity, higher = more binding, comparable within an allelic series)","8.98 upbm affinity estimate (log intensity, higher = more binding, comparable within an allelic series)","8.93 upbm affinity estimate (log intensity, higher = more binding, comparable within an allelic series)","8.9 upbm affinity estimate (log intensity, higher = more binding, comparable within an allelic series)","8.99 upbm affinity estimate (log intensity, higher = more binding, comparable within an allelic series)","9.07 upbm affinity estimate (log intensity, higher = more binding, comparable within an allelic series)","8.92 upbm affinity estimate (log intensity, higher = more binding, comparable within an allelic series)","8.93 upbm affinity estimate (log intensity, higher = more binding, comparable within an allelic series)","8.95 upbm affinity estimate (log intensity, higher = more binding, comparable within an allelic series)","8.9 upbm affinity estimate (log intensity, higher = more binding, comparable within an allelic series)"
CGCAAGCG,"8.99 upbm affinity estimate (log intensity, higher = more binding, comparable within an allelic series)","9.04 upbm affinity estimate (log intensity, higher = more binding, comparable within an allelic series)","8.99 upbm affinity estimate (log intensity, higher = more binding, comparable within an allelic series)","9.04 upbm affinity estimate (log intensity, higher = more binding, comparable within an allelic series)","9.02 upbm affinity estimate (log intensity, higher = more binding, comparable within an allelic series)","9.01 upbm affinity estimate (log intensity, higher = more binding, comparable within an allelic series)","9.04 upbm affinity estimate (log intensity, higher = more binding, comparable within an allelic series)","8.96 upbm affinity estimate (log intensity, higher = more binding, comparable within an allelic series)","9.04 upbm affinity estimate (log intensity, higher = more binding, comparable within an allelic series)","8.95 upbm affinity estimate (log intensity, higher = more binding, comparable within an allelic series)","8.92 upbm affinity estimate (log intensity, higher = more binding, comparable within an allelic series)","9.01 upbm affinity estimate (log intensity, higher = more binding, comparable within an allelic series)","8.97 upbm affinity estimate (log intensity, higher = more binding, comparable within an allelic series)"
CCCTCTGC,"8.98 upbm affinity estimate (log intensity, higher = more binding, comparable within an allelic series)","8.83 upbm affinity estimate (log intensity, higher = more binding, comparable within an allelic series)","9.02 upbm affinity estimate (log intensity, higher = more binding, comparable within an allelic series)","8.85 upbm affinity estimate (log intensity, higher = more binding, comparable within an allelic series)","8.95 upbm affinity estimate (log intensity, higher = more binding, comparable within an allelic series)","9.06 upbm affinity estimate (log intensity, higher = more binding, comparable within an allelic series)","8.9 upbm affinity estimate (log intensity, higher = more binding, comparable within an allelic series)","9.1 upbm affinity estimate (log intensity, higher = more binding, comparable within an allelic series)","9.06 upbm affinity estimate (log intensity, higher = more binding, comparable within an allelic series)","9.06 upbm affinity estimate (log intensity, higher = more binding, comparable within an allelic series)","8.95 upbm affinity estimate (log intensity, higher = more binding, comparable within an allelic series)","9.05 upbm affinity estimate (log intensity, higher = more binding, comparable within an allelic series)","8.97 upbm affinity estimate (log intensity, higher = more binding, comparable within an allelic series)"
CAGGTATC,"10.9 upbm affinity estimate (log intensity, higher = more binding, comparable within an allelic series)","10.2 upbm affinity estimate (log intensity, higher = more binding, comparable within an allelic series)","10.9 upbm affinity estimate (log intensity, higher = more binding, comparable within an allelic series)","9.6 upbm affinity estimate (log intensity, higher = more binding, comparable within an allelic series)","10.5 upbm affinity estimate (log intensity, higher = more binding, comparable within an allelic series)","10.7 upbm affinity estimate (log intensity, higher = more binding, comparable within an allelic series)","10.2 upbm affinity estimate (log intensity, higher = more binding, comparable within an allelic series)","11.1 upbm affinity estimate (log intensity, higher = more binding, comparable within an allelic series)","11.1 upbm affinity estimate (log intensity, higher = more binding, comparable within an allelic series)","11 upbm affinity estimate (log intensity, higher = more binding, comparable within an allelic series)","10.6 upbm affinity estimate (log intensity, higher = more binding, comparable within an allelic series)","10.9 upbm affinity estimate (log intensity, higher = more binding, comparable within an allelic series)","10.7 upbm affinity estimate (log intensity, higher = more binding, comparable within an allelic series)"
